Data published in the supplement of paper PMC11732987, “Enantioselective OTUD7B fragment discovery through chemoproteomics screening and high-throughput optimisation” (Communications Chemistry, 2025).

How the values were obtained:
Test in all cases: log2 ratio of Biotin-Ahx-Ub-VS probe labelling (fragment/DMSO); higher = less target engagement (more negative = stronger competition), active = hit call of the paper (q ≤ 0.05, log2 ratio ≤ -1)
Conditions in all cases: compound concentration: 200 uM; treatment time: 3 h
USP42 = target: T1, USP42 (UniProt Q9H9J4)
T1 sequence (whole entry): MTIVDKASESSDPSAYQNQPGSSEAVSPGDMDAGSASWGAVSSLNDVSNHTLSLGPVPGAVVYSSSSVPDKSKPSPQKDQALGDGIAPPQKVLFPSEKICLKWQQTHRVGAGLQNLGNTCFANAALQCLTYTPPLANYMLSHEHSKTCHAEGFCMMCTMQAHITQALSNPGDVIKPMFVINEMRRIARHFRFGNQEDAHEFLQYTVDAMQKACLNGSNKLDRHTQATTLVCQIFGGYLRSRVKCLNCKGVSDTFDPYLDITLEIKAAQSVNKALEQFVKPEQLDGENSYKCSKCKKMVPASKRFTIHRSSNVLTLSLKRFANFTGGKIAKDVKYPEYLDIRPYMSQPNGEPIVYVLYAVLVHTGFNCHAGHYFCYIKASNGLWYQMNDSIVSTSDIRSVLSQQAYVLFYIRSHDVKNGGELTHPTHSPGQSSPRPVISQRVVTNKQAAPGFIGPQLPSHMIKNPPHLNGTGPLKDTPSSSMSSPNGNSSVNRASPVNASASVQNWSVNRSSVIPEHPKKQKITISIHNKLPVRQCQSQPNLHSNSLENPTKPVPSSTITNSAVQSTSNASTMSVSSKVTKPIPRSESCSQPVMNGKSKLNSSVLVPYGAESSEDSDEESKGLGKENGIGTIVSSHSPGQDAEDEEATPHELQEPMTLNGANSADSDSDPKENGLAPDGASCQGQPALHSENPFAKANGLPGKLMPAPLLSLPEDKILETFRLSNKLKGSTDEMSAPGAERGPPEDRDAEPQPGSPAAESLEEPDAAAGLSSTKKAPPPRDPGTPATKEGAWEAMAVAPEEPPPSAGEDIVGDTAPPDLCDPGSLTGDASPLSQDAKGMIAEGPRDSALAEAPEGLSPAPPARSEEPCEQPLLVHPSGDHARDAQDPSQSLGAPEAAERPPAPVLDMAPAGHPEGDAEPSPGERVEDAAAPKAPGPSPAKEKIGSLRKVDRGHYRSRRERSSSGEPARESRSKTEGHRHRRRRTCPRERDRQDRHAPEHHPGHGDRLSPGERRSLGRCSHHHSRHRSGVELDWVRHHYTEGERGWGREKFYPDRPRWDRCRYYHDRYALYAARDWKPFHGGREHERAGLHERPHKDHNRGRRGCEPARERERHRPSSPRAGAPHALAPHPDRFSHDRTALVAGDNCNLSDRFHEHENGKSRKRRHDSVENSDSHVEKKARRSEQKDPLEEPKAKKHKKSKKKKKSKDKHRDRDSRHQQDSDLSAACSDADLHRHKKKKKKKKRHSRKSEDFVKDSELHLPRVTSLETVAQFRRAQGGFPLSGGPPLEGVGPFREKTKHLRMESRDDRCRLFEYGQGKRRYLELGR
Outline: (§1)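 The table lists average log2 ratios of fragment over vehicle, from an unpaired t-test on global-median-normalised Spectronaut label-free quantities. Proteins with ≥2 unique peptides were used. Samples were HEK293T lysate (495 µg) treated in triplicate with fragment at 200 µM or vehicle for 3 h, then with Biotin-Ahx-Ub-VS (0.5 µM final) for 1 h, with labelled DUBs NeutrAvidin-enriched and run by diaPASEF LC-MS/MS.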

USP46 = USP46 (UniProt P62068)
Outline: as §1

USP47 = target: T2, USP47 (UniProt Q96K76)
T2 sequence (whole entry): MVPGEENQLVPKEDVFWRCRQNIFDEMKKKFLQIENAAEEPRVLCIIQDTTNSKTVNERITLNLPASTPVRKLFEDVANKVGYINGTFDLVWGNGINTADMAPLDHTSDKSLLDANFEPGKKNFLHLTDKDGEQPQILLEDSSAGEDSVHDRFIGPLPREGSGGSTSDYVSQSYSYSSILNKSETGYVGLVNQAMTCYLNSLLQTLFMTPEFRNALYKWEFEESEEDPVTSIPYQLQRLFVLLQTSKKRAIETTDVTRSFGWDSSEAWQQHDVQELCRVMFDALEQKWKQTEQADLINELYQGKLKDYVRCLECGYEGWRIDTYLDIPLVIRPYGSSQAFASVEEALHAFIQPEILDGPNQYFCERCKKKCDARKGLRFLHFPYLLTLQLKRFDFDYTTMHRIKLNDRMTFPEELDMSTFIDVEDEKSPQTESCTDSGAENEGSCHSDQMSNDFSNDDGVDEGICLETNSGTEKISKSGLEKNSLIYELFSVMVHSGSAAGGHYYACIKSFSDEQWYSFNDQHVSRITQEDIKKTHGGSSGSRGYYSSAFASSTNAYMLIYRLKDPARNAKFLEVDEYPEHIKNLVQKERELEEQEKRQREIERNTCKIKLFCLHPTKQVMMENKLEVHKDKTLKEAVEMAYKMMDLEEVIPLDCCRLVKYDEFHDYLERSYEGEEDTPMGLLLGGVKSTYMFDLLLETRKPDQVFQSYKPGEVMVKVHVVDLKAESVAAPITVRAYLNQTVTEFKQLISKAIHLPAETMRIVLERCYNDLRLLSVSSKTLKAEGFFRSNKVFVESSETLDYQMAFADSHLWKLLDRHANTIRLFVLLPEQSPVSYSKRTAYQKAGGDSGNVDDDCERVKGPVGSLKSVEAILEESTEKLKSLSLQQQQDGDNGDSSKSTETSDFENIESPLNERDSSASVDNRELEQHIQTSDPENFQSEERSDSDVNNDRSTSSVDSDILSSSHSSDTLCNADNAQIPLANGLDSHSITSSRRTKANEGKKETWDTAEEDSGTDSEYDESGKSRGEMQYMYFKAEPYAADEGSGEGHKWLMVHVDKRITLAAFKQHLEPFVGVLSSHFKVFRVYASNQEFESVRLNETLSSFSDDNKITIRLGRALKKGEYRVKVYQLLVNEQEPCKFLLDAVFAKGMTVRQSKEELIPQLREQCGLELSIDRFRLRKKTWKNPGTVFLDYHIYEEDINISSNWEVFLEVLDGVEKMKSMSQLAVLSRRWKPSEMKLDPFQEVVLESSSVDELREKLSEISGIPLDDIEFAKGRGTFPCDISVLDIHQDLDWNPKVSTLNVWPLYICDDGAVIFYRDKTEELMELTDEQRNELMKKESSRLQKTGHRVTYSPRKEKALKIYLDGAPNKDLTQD
Outline: as §1

USP48 = target: T3, USP48 (UniProt Q86UV5)
T3 sequence (whole entry): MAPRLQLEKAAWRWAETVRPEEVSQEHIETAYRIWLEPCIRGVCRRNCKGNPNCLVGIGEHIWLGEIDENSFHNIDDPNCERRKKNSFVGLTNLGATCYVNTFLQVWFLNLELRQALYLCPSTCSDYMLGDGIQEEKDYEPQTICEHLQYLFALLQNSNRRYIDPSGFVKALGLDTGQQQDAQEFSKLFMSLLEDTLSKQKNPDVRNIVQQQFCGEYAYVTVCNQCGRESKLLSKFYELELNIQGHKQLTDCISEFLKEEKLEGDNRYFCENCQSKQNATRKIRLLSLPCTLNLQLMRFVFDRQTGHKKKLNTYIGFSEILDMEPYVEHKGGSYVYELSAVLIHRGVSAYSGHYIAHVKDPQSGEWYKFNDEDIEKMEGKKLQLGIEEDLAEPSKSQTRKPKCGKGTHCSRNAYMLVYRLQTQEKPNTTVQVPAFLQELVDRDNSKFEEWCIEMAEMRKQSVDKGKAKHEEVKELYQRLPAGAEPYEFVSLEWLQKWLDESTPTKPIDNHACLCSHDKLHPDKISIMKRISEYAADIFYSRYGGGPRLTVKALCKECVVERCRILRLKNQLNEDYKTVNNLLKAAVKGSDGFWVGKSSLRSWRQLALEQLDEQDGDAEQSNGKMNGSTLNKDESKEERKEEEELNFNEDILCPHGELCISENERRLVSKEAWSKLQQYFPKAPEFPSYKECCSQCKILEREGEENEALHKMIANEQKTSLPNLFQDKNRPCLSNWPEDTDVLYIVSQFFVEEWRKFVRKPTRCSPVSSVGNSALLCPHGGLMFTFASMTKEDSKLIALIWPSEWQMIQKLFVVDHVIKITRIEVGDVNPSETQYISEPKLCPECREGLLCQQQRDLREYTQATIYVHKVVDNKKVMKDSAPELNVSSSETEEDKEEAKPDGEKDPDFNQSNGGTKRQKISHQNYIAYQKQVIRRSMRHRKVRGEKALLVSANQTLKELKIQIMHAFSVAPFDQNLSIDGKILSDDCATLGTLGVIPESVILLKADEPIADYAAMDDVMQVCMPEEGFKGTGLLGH
Outline: as §1

USP5 = target: T4, USP5 (UniProt P45974)
T4 sequence (whole entry): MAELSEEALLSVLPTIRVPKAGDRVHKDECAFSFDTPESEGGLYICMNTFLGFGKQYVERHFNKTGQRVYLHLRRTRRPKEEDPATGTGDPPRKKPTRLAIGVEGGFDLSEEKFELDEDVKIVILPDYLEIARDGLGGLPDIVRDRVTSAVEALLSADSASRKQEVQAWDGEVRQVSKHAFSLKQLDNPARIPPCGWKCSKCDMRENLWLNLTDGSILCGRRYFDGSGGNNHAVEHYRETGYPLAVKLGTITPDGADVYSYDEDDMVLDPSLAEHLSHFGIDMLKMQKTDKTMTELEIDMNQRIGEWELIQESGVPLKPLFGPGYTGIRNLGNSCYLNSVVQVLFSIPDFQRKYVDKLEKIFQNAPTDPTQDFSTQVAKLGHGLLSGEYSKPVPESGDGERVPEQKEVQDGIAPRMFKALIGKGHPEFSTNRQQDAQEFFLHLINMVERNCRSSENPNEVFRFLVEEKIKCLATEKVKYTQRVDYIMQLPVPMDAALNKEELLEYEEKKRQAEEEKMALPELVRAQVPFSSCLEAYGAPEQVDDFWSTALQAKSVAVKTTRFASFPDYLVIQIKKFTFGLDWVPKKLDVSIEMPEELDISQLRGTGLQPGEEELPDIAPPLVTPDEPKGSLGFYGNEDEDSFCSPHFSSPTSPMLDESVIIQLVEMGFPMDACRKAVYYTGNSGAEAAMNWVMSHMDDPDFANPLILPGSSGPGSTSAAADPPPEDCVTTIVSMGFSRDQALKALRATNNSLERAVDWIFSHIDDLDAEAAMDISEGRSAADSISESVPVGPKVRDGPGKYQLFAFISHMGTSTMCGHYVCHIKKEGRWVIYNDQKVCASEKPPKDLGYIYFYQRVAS
Outline: as §1

USP54 = USP54 (UniProt Q70EL1)
Outline: as §1

USP7 = USP7 (UniProt Q93009)
Outline: as §1

USP8 = target: T5, USP8 (UniProt P40818)
T5 sequence (whole entry): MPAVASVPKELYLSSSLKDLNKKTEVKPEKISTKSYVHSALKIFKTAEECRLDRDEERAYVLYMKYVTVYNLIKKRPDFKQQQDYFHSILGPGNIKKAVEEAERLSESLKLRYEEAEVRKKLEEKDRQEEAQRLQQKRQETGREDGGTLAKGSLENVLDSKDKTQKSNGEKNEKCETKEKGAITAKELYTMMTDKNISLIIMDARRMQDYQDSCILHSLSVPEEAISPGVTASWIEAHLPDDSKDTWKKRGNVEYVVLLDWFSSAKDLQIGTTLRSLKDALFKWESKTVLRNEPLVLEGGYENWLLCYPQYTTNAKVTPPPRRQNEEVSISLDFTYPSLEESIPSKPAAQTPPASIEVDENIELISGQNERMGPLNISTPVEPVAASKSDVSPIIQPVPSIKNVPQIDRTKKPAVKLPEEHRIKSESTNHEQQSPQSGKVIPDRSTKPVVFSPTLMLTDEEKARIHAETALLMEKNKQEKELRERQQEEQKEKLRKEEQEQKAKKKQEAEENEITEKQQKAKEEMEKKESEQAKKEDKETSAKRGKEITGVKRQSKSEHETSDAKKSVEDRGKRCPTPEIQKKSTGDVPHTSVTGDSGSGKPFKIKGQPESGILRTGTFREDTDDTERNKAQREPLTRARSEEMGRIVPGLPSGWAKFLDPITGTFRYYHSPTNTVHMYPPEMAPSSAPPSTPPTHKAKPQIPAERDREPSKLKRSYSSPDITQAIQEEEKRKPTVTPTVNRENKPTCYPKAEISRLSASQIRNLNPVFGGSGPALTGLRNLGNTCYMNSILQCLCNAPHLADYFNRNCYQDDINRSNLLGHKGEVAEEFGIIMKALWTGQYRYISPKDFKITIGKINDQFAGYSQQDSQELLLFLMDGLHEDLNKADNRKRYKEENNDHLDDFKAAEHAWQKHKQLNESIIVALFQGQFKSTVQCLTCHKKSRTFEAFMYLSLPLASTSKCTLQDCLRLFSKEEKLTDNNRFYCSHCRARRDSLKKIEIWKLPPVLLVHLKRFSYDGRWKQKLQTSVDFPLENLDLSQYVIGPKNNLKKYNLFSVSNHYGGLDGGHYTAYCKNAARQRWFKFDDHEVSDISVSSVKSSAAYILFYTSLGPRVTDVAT
Outline: as §1

USP9X = USP9X (UniProt Q93008)
Outline: as §1

UniProt O00487 = target: UniProt O00487
Outline: as §1

Measured: log2 ratio of Biotin-Ahx-Ub-VS probe labelling

Chain of USP46 (P62068 whole entry): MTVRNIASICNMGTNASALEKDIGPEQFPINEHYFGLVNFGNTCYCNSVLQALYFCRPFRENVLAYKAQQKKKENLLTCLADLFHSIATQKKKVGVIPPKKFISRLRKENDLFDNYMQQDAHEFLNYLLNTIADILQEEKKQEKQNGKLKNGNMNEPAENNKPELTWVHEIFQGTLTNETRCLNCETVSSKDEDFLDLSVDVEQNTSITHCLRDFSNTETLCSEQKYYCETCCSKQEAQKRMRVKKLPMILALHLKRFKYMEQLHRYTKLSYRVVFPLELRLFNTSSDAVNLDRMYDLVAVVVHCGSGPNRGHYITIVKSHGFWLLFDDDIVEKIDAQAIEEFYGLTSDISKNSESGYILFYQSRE
Chain of USP7 (Q93009 whole entry, looked up): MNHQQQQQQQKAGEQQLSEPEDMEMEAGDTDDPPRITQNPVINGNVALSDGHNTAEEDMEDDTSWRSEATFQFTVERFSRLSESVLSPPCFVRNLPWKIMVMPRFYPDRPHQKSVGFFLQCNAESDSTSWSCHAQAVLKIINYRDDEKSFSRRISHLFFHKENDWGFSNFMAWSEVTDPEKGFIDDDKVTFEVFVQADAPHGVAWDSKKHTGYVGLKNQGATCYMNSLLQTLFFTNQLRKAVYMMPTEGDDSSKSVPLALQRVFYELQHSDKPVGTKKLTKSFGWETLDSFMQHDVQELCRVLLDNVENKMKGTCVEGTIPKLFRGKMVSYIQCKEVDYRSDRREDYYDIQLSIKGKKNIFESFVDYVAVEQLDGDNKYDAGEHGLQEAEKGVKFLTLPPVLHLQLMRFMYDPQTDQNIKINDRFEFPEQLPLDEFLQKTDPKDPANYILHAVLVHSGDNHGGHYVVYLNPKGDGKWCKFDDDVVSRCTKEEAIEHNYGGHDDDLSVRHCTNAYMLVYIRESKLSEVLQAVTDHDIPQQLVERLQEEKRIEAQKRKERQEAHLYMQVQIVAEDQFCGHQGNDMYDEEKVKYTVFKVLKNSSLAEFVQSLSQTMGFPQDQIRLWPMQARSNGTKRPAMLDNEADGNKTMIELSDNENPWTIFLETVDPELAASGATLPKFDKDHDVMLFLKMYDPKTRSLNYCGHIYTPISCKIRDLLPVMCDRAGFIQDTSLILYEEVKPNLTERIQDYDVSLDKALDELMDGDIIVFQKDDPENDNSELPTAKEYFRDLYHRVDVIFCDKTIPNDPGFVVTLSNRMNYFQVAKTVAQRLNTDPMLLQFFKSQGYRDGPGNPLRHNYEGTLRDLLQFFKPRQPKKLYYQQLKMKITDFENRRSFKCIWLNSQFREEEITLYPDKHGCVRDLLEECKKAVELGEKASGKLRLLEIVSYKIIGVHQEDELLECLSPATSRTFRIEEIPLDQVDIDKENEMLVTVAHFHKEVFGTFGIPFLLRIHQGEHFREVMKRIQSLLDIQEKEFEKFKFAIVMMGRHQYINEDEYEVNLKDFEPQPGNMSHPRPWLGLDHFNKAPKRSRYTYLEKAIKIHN
Chain of USP54 (Q70EL1 whole entry): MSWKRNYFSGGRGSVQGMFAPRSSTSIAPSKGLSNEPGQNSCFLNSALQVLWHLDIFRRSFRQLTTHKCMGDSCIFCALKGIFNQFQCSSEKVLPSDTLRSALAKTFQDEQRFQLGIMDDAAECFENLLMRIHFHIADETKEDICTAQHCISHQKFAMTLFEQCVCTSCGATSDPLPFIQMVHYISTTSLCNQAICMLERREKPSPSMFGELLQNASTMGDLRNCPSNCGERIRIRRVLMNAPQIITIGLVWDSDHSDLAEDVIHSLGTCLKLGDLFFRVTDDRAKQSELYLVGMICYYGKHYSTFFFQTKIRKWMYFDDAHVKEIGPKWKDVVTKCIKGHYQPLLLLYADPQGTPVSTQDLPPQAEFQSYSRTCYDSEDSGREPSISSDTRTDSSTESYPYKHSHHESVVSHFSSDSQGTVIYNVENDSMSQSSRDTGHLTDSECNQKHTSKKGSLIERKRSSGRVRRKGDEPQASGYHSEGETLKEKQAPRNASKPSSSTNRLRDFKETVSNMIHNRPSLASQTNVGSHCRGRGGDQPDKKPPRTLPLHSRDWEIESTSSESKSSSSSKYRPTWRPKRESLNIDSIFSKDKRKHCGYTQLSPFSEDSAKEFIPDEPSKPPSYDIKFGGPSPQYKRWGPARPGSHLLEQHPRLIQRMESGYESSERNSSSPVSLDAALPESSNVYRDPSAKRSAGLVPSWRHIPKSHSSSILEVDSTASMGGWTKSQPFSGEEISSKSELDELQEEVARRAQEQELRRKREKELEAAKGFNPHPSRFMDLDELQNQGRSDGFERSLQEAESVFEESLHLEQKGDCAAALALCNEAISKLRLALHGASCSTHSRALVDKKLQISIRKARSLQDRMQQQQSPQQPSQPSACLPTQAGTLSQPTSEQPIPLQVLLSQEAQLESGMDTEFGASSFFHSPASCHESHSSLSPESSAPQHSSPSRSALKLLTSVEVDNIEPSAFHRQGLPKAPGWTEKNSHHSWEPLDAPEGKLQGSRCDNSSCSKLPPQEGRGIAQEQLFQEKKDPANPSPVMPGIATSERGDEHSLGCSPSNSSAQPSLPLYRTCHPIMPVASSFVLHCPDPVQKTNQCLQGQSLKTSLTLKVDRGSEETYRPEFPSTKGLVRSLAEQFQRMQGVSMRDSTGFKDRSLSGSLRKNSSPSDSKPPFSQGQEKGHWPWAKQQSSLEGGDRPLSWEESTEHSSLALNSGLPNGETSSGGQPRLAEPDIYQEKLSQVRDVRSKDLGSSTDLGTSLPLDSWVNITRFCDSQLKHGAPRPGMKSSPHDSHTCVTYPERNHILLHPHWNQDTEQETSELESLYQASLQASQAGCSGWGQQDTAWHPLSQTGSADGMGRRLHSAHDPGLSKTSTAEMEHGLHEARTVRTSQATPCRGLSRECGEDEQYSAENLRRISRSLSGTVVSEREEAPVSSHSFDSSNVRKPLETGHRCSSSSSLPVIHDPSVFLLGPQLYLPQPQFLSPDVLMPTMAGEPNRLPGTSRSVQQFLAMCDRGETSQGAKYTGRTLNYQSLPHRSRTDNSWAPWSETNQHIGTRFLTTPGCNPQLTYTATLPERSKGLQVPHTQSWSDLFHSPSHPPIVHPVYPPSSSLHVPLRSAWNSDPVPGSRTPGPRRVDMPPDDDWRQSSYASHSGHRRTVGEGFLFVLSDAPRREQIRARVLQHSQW
Chain of UniProt O00487 (O00487 whole entry): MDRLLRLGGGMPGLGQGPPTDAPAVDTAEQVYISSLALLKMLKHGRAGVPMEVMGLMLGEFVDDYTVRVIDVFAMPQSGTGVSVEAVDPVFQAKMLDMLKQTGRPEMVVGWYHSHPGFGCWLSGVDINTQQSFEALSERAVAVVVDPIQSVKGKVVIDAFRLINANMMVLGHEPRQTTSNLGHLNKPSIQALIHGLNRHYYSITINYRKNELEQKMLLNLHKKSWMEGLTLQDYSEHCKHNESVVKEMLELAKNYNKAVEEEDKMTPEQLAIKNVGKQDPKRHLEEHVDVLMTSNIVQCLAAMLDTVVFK

COc1ccc(-c2csc(NC(=O)CCl)n2)cc1
inactive: USP42 -0.269 | USP46 -0.355 | USP47 -0.0139 | USP48 -0.611 | USP5 0.0191 | USP54 0.204 | USP7 -0.576 | USP8 -0.316 | USP9X -0.66 | UniProt O00487 -0.101
